Assay [1] in a line: viability loss with induced miR-34 in A549 – imaging, A549 dox-inducible miR-34, nuclei and caspase counts, primary screen (AID 1347080;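 active = compounds whose cell count with miR-34 switched on is under 0.7 times the count with it off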; note: test concentration not given here). The settings on record: A549 miR-34 inducible, Hoechst nuclei count, 48 h.
Assay [2] in a line: MELAS cybrid and Rieske KO viability enhancers – cell-based, MELAS cybrids, Rieske KO mouse fibroblasts, CellTiter-Glo, primary screen (AID 1508586).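 Note: test concentration not given here; z relative to plate mean and SD of compound and empty wells.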 The note with it: low glucose. A general note: In ATP-based viability assays light output follows the ATP content of the culture.
Assay [3] can be described thus: galactose survival enhancers in mitochondrial complex I cybrids – cell-based, galactose medium, ATP luminescence, primary screen (AID 1645843;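 active = z-score of at least 1.8 in each of two replicates, scored against plate mean and spread of sample wells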;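 note: positive z means more ATP and so rescue of galactose-driven cybrid death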). The note with it: complex I mutant cybrid cells, 72 h, stronger effect = higher value.
Where [4] appears, read: stronger effect = lower value, cell number ratio, induced over uninduced.
Setting [5] is: measured here: relative caspase fold change +Dox/-Dox.
The mark [6] stands for this setting: measured here: total cells with miR-34 induction, stronger effect = lower value.
The mark [7] stands for this setting: measured here: total cells without miR-34 induction.
The mark [8] stands for this setting: MELAS cybrid survival, CellTiter-Glo 48 h, stronger effect = higher value.
[9] abbreviates: Rieske KO mouse fibroblast survival, CellTiter-Glo 72 h.

For 15 compounds, fold change, cell count and z-score results are on record in PubChem BioAssay.

SMILES strings stand for the structures. Activity calls are given as the source filed them.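 Rule for the calls, unless noted: active = mean z-score across replicates of 1.96 or higher in either the MELAS or the Rieske mutant cell line; inactive = the rest.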

Take `Cc1nc(NC(=O)NCc2cccc(Cl)c2)nn1C`: the fold change in assay [1] (setting [4]) was 0.889 (inactive); in assay [1] (setting [5]) it was 2.08. Besides, the cell count in assay [1] (setting [6]) is 8140; in assay [1] (setting [7]), 9160. Further, the z-score in assay [2] (setting [8]) was 7.52 (active); in assay [2] (setting [9]) it was 0.00105; in assay [3], -0.605 (inactive).

Take `OC1(CNc2ncnc3nc[nH]c23)C2CC3CC(C2)CC1C3` (stereo not given): the fold change in assay [1] (setting [4]) was 0.887 (inactive); in assay [1] (setting [5]), 0.873. For the same compound, the cell count amounted to 8560 in assay [1] (setting [6]) and 9650 in assay [1] (setting [7]). For the same compound, the z-score in assay [2] (setting [8]) is -0.357 (inactive); in assay [2] (setting [9]), -0.0569; in assay [3], -0.575 (inactive).

Regarding `CCn1cc(CNC(=O)Nc2nnc(C(C)(C)C)s2)cn1`, the values for the fold change in assay [1] (setting [4]) and in assay [1] (setting [5]) were 0.886 (inactive) and 2.1, respectively. Also, the figures for the cell count in assay [1] (setting [6]) and in assay [1] (setting [7]) were 8600 and 9710, respectively. Moreover, the z-score was 0.641 (inactive) in assay [2] (setting [8]), -0.73 in assay [2] (setting [9]) and -0.6 (inactive) in assay [3].

Turning to `COc1ccc(CN2CCN(c3cc(C)nc(N)n3)CC2=O)cc1`, the results for the fold change in assay [1] (setting [4]) and in assay [1] (setting [5]) were 0.879 (inactive) and 1.5, respectively. The cell count was 8130 in assay [1] (setting [6]) and 9240 in assay [1] (setting [7]). In addition, the z-score in assay [2] (setting [8]) was 0.162 (inactive); in assay [2] (setting [9]), 0.559; in assay [3], -0.615 (inactive).

On to `COc1cccc(OC)c1-c1ccc(C(=O)Nc2cccnc2)o1`, for which the fold change is 0.893 (inactive) in assay [1] (setting [4]) and 2.2 in assay [1] (setting [5]). Moreover, the cell count was found to be 7930 in assay [1] (setting [6]) and 8880 in assay [1] (setting [7]). In addition, the z-score in assay [2] (setting [8]) is 0.0755 (inactive); in assay [2] (setting [9]) it was 0.502; in assay [3] it was -0.555 (inactive).

With `Fc1cccc(F)c1-c1nc2c(cnn2Cc2cccs2)[nH]1`, the fold change in assay [1] (setting [4]) was 0.88 (inactive); in assay [1] (setting [5]), 2.16. The cell count in assay [1] (setting [6]) was found to be 8590; in assay [1] (setting [7]), 9770. Besides, the z-score in assay [2] (setting [8]) is -0.231 (inactive); in assay [2] (setting [9]), 0.598; in assay [3], -0.555 (inactive).

With `CCn1cnc(NC(=O)N(C)CC2Cc3ccccc3O2)n1` (stereo not given), the fold change is 0.971 (inactive) in assay [1] (setting [4]) and 1.16 in assay [1] (setting [5]). Further, the cell count was 9520 in assay [1] (setting [6]) and 9810 in assay [1] (setting [7]). Further, the figures for the z-score in assay [2] (setting [8]), in assay [2] (setting [9]) and in assay [3] were -0.133 (inactive), -0.0873 and -0.62 (inactive), respectively.

As to `CC(C)(C)c1cn(C2CCN(C(=O)c3cnc4ccccc4n3)CC2)nn1`, the fold change is 0.867 (inactive) in assay [1] (setting [4]) and 1.26 in assay [1] (setting [5]). Further, the cell count in assay [1] (setting [6]) worked out at 7870; in assay [1] (setting [7]) it was 9080. For the same compound, the z-score in assay [2] (setting [8]) is 0.15 (inactive); in assay [2] (setting [9]), -0.382; in assay [3] it was -0.44 (inactive).

On to `O=C(O)Cc1cc(=O)[nH]c(=O)[nH]1`, for which the fold change in assay [1] (setting [4]) was 0.898 (inactive); in assay [1] (setting [5]) it was 0.239. For the same compound, the cell count in assay [1] (setting [6]) was determined as 8760; in assay [1] (setting [7]), 9760. Moreover, the z-score was 0.622 (inactive) in assay [2] (setting [8]), -0.242 in assay [2] (setting [9]) and -0.13 (inactive) in assay [3].

Take `CC[C@H](C)[C@H](NC(=O)c1nc2ccccc2c(=O)[nH]1)C(=O)OC`: the fold change in assay [1] (setting [4]) is 0.844 (inactive); in assay [1] (setting [5]), 2.34. Further, the figures for the cell count in assay [1] (setting [6]) and in assay [1] (setting [7]) were 7550 and 8940, respectively. For the same compound, the z-score in assay [2] (setting [8]) was 0.166 (inactive); in assay [2] (setting [9]), -0.367; in assay [3], -0.31 (inactive).

For the compound `CC(Nc1nc(N)nc2[nH]ncc12)c1ccc(Cl)cc1` (stereo not given), the fold change in assay [1] (setting [4]) was 0.895 (inactive); in assay [1] (setting [5]) it was 1.28. In addition, the cell count in assay [1] (setting [6]) is 7110; in assay [1] (setting [7]) it was 7940. Also, the z-score was -0.461 (inactive) in assay [2] (setting [8]), -0.503 in assay [2] (setting [9]) and -0.575 (inactive) in assay [3].

With `Cc1ncsc1-c1ccn(CC(=O)Nc2ccnn2Cc2cccs2)n1`, the values for the fold change in assay [1] (setting [4]) and in assay [1] (setting [5]) were 0.798 (inactive) and 1.89, respectively. In addition, the cell count in assay [1] (setting [6]) is 6540; in assay [1] (setting [7]), 8190. Moreover, the z-score is -0.383 (inactive) in assay [2] (setting [8]), -0.375 in assay [2] (setting [9]) and -0.525 (inactive) in assay [3].

As for `COc1ccc(N2CCN(c3ncnc4sccc34)C(C)C2=O)cc1` (stereo not given), the fold change was 0.791 (inactive) in assay [1] (setting [4]) and 1.18 in assay [1] (setting [5]). Moreover, the results for the cell count in assay [1] (setting [6]) and in assay [1] (setting [7]) were 6180 and 7810, respectively. Further, the results for the z-score in assay [2] (setting [8]), in assay [2] (setting [9]) and in assay [3] were -0.528 (inactive), -0.443 and -0.505 (inactive), respectively.

`CC(NC(=O)OCc1ccccc1)C(=O)O` (stereo not given): the fold change is 0.909 (inactive) in assay [1] (setting [4]) and 0.337 in assay [1] (setting [5]). The cell count was 9090 in assay [1] (setting [6]) and 10000 in assay [1] (setting [7]). Also, the values for the z-score in assay [2] (setting [8]), in assay [2] (setting [9]) and in assay [3] were 0.137 (inactive), 0.148 and 0.185 (inactive), respectively.

Turning to `Cc1ccc(Cn2nccc2NC(=O)Cn2cc(-c3ccc(F)cc3)cn2)o1`, the fold change was 0.895 (inactive) in assay [1] (setting [4]) and 0.589 in assay [1] (setting [5]). The cell count in assay [1] (setting [6]) was determined as 8330; in assay [1] (setting [7]), 9310. The figures for the z-score in assay [2] (setting [8]), in assay [2] (setting [9]) and in assay [3] were -0.0022 (inactive), -0.187 and 1.75 (inactive), respectively.
